# Columns and labels:
# Test in all cases: DAPPL (digital affinity profiling via proximity ligation, sequencing); 10 mM Tris-HCl pH 7.5, 50 mM NaCl, 1 mM DTT, 4% glycerol, room temperature, 30 min; GST-TFs on glutathione beads, 16-mer random dsDNA library, 0.1% formaldehyde crosslink after washing; high values mean tight binding
# FEV = target: T1, FEV (Homo sapiens, UniProt Q99581 1-238); details: protein: recombinant; tags: N-terminal GST; dsDNA, one strand shown
# T1 sequence: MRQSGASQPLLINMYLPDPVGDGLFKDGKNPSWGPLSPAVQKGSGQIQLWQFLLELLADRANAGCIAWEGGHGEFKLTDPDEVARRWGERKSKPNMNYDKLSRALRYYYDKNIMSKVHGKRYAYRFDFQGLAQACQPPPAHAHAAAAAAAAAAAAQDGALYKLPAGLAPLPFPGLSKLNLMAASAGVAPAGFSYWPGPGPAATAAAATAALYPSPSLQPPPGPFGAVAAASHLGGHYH
# Method in brief: (§1)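 Pools were built from human transcription factors expressed in yeast as GST fusions, captured on glutathione beads and DNA-barcoded, along with a tag-only sample. Incubation with 200 nmole of a 16-mer random double-stranded DNA library lasted 30 min at room temperature in Tris/NaCl/DTT/glycerol buffer, and was followed by washing, 0.1% formaldehyde crosslinking, proximity ligation, PCR amplification and Illumina NextSeq500 sequencing. Binding signal is the quotient of each hexamer's read frequency for a factor and its frequency for the tag-only sample.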
# ETV5 = ETV5 (Homo sapiens, UniProt P41161 1-510); details: protein: recombinant; tags: N-terminal GST; dsDNA, one strand shown
# ETV5, sequence (P41161 whole entry): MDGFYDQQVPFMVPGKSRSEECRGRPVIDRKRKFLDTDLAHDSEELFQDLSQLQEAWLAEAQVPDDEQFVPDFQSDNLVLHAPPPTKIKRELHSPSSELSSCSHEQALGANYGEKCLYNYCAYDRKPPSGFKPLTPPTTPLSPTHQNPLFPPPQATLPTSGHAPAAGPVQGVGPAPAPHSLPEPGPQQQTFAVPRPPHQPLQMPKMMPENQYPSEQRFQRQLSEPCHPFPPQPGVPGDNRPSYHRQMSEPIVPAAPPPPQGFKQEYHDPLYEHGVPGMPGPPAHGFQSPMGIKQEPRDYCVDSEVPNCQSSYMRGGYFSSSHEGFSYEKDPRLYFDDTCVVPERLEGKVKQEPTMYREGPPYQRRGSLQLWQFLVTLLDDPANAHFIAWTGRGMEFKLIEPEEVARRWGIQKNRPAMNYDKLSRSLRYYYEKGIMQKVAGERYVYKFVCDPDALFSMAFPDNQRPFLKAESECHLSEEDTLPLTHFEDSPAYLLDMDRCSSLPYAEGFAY
# Method in brief: as §1
# HSF1 = HSF1 (Homo sapiens, UniProt Q00613 1-529); details: protein: recombinant; tags: N-terminal GST; chain copies: 3; dsDNA, one strand shown
# HSF1, sequence (Q00613 whole entry): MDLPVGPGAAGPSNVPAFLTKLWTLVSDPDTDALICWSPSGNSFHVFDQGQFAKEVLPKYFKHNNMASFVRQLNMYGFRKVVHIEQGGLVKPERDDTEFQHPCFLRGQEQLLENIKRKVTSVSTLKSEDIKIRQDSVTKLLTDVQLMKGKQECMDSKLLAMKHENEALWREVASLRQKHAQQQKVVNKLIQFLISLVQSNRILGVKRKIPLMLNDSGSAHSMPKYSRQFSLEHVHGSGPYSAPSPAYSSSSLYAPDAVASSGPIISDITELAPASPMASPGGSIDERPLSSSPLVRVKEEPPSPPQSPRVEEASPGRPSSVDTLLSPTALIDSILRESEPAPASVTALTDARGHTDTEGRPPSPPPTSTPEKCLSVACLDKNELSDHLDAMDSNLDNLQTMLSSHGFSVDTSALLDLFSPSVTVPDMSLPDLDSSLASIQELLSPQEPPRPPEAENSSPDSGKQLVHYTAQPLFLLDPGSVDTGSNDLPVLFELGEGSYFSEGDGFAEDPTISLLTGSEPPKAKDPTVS
# Method in brief: as §1
# SPIC = target: T2, SPIC (Homo sapiens, UniProt Q8N5J4 1-248); details: protein: recombinant; tags: N-terminal GST; dsDNA, one strand shown
# T2 sequence: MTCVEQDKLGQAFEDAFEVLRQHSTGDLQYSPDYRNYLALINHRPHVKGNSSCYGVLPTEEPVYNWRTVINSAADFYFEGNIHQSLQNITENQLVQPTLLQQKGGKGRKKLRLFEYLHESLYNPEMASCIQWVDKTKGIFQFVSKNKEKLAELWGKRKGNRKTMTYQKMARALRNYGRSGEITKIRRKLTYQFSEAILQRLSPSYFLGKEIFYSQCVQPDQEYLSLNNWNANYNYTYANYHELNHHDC
# Method in brief: as §1
# ELF4 = ELF4 (Homo sapiens, UniProt Q99607 1-663); details: protein: recombinant; tags: N-terminal GST; dsDNA, one strand shown
# ELF4, sequence (Q99607 whole entry): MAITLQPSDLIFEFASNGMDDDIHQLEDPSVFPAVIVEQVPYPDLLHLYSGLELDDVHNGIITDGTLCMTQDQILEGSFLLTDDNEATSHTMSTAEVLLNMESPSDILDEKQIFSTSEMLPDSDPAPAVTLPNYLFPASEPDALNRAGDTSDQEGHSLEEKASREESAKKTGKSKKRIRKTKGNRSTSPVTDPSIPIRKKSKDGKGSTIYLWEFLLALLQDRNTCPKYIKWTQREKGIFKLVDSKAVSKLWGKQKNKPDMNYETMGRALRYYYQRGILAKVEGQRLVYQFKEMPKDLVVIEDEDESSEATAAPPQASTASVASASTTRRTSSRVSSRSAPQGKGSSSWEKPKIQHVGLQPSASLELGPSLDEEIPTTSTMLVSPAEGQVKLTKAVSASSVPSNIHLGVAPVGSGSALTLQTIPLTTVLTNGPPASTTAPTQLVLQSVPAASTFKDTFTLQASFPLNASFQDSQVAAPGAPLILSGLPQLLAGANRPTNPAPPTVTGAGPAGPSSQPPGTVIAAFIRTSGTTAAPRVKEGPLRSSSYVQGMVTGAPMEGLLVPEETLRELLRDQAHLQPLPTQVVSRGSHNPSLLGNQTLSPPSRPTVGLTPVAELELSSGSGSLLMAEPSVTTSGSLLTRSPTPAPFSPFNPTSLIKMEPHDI
# Method in brief: as §1
# ELK4 = target: T3, ELK4 (Homo sapiens, UniProt P28324-2 1-405); details: protein: recombinant; tags: N-terminal GST; dsDNA, one strand shown
# T3 sequence: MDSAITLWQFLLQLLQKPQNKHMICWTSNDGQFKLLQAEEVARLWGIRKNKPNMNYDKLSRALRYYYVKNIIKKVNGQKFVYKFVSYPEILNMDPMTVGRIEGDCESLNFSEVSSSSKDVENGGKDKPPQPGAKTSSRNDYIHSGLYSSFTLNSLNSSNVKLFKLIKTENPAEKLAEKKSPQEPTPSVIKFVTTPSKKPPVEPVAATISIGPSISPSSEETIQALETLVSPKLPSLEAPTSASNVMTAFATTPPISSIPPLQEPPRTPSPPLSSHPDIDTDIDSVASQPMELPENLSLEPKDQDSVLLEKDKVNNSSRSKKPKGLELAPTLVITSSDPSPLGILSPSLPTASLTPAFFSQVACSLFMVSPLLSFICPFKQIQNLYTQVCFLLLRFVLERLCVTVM
# Method in brief: as §1
# ETV2 = target: T4, ETV2 (Homo sapiens, UniProt O00321 1-342); details: protein: recombinant; tags: N-terminal GST; dsDNA, one strand shown
# T4 sequence: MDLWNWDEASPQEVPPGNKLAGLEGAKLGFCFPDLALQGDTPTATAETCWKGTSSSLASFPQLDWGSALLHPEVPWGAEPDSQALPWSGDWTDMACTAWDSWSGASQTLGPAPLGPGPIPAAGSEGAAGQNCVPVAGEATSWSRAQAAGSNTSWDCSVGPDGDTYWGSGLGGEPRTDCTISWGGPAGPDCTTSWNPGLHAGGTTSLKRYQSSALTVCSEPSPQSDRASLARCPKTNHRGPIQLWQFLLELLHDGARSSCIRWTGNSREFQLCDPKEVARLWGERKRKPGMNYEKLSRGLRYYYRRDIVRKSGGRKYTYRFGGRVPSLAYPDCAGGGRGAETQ
# Method in brief: as §1
# ELF3 = target: T5, ELF3 (Homo sapiens, UniProt P78545 1-371); details: protein: recombinant; tags: N-terminal GST; dsDNA, one strand shown
# T5 sequence: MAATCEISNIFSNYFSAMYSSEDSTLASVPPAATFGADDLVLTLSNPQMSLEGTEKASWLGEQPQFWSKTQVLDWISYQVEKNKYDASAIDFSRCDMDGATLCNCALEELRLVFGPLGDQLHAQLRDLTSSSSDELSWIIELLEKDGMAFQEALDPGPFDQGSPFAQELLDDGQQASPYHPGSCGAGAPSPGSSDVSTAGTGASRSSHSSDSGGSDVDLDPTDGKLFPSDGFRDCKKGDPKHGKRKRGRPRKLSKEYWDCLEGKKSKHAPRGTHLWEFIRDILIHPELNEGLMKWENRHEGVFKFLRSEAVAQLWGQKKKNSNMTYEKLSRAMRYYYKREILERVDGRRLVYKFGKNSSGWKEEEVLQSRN
# Method in brief: as §1
# CRX = CRX (Homo sapiens, UniProt O43186 1-299); details: protein: recombinant; tags: N-terminal GST; dsDNA, one strand shown
# CRX, sequence (O43186 whole entry): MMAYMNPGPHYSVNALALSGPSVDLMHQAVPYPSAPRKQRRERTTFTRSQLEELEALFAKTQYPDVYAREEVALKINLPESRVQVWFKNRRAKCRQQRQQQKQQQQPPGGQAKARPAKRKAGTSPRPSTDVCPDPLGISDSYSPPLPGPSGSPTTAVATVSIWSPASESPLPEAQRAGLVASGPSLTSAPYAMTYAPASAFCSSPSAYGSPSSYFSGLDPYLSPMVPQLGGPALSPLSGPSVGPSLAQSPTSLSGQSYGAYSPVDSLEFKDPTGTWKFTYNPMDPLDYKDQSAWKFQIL
# Method in brief: as §1
# ETV1 = ETV1 (Homo sapiens, UniProt P50549 1-477); details: protein: recombinant; tags: N-terminal GST; dsDNA, one strand shown
# ETV1, sequence (P50549 whole entry): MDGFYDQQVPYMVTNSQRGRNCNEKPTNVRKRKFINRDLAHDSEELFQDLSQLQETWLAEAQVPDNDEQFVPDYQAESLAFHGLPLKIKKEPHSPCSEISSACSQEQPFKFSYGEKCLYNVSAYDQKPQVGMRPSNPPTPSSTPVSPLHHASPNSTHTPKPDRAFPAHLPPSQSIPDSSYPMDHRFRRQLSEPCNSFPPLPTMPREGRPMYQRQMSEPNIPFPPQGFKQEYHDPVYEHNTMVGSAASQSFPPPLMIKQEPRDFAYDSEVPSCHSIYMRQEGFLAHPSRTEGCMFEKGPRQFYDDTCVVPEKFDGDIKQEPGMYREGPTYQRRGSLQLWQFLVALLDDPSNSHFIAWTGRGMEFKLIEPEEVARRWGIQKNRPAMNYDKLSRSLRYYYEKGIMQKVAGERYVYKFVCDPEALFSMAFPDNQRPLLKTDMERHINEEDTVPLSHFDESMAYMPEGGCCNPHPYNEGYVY
# Method in brief: as §1
# ERF = target: T6, ERF (Homo sapiens, UniProt P50548 1-548); details: protein: recombinant; tags: N-terminal GST; dsDNA, one strand shown
# T6 sequence: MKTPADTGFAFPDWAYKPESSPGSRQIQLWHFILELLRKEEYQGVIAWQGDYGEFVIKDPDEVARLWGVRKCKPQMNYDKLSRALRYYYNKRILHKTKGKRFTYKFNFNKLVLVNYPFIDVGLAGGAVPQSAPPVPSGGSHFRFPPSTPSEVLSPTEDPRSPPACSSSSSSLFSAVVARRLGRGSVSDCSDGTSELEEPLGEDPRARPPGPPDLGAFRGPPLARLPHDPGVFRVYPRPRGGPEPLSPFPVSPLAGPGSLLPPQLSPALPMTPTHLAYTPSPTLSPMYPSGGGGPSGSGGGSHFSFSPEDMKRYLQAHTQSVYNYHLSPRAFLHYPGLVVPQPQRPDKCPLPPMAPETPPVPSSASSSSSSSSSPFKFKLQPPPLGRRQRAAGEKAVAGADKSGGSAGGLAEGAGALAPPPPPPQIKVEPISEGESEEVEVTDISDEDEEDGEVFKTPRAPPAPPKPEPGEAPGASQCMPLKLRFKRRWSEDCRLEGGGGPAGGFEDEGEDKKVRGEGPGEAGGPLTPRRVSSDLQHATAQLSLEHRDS
# Method in brief: as §1
# ETV3L = target: T7, ETV3L (Homo sapiens, UniProt Q6ZN32 1-361); details: protein: recombinant; tags: N-terminal GST; dsDNA, one strand shown
# T7 sequence: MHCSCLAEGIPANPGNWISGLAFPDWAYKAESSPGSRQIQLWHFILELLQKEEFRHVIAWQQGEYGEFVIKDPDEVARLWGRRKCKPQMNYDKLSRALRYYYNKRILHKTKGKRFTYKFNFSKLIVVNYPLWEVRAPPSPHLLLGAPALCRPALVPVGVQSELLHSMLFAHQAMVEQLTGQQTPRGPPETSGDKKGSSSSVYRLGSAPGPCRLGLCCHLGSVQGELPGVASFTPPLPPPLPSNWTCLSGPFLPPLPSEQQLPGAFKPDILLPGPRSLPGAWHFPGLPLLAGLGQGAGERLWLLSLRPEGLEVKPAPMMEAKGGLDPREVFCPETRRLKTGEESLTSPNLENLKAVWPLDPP
# Method in brief: as §1
# ETS2 = target: T8, ETS2 (Homo sapiens, UniProt P15036 1-469); details: protein: recombinant; tags: N-terminal GST; dsDNA, one strand shown
# T8 sequence: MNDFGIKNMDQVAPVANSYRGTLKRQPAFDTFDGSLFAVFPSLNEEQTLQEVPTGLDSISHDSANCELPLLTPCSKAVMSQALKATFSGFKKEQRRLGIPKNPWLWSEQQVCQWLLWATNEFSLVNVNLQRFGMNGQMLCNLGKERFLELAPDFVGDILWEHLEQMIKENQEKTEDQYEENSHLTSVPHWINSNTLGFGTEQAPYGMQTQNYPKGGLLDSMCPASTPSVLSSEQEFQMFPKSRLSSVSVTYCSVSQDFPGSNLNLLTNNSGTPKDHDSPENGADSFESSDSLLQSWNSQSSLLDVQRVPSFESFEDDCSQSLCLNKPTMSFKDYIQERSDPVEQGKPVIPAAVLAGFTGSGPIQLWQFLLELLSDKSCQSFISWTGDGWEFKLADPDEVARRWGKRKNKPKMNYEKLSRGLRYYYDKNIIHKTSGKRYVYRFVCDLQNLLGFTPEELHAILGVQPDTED
# Method in brief: as §1
# SPDEF = target: T9, SPDEF (Homo sapiens, UniProt O95238 1-335); details: protein: recombinant; tags: N-terminal GST; dsDNA, one strand shown
# T9 sequence: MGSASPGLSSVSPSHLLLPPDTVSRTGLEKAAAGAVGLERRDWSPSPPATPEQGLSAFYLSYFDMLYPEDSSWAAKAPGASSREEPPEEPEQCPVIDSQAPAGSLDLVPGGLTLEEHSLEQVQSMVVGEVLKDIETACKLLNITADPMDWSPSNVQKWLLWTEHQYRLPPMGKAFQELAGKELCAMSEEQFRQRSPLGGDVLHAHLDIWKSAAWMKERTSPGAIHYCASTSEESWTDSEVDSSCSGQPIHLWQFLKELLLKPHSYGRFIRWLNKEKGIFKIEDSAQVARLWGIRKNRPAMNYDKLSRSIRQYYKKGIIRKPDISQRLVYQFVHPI
# Method in brief: as §1
# ETV7 = target: T10, ETV7 (Homo sapiens, UniProt Q9Y603 1-341); details: protein: recombinant; tags: N-terminal GST; dsDNA, one strand shown
# T10 sequence: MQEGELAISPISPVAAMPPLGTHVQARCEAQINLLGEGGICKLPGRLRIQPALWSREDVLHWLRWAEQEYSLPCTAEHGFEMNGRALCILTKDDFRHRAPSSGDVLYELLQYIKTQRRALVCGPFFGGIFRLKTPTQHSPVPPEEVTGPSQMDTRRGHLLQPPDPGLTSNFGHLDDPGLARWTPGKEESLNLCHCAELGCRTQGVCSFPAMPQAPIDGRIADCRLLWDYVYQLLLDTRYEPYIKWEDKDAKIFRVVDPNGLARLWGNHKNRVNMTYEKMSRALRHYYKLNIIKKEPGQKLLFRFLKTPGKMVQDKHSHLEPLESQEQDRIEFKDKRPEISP
# Method in brief: as §1
# ELF5 = target: T11, ELF5 (Homo sapiens, UniProt Q9UKW6-2 1-255); details: protein: recombinant; tags: N-terminal GST; dsDNA, one strand shown
# T11 sequence: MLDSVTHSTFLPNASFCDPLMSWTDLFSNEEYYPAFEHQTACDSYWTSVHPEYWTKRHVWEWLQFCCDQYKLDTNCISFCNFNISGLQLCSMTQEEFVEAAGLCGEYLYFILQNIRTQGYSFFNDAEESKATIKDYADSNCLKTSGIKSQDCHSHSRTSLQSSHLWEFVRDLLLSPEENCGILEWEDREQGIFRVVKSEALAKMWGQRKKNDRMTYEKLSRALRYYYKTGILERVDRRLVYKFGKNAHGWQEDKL
# Method in brief: as §1
# ETV3 = target: T12, ETV3 (Homo sapiens, UniProt P41162-2 1-143); details: protein: recombinant; tags: N-terminal GST; dsDNA, one strand shown
# T12 sequence: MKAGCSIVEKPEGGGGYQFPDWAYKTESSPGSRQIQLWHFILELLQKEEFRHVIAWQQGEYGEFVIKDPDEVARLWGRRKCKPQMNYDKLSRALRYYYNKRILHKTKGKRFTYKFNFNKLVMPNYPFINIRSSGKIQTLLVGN
# Method in brief: as §1
# ETV6 = ETV6 (Homo sapiens, UniProt P41212 1-452); details: protein: recombinant; tags: N-terminal GST; dsDNA, one strand shown
# ETV6, sequence (P41212 whole entry): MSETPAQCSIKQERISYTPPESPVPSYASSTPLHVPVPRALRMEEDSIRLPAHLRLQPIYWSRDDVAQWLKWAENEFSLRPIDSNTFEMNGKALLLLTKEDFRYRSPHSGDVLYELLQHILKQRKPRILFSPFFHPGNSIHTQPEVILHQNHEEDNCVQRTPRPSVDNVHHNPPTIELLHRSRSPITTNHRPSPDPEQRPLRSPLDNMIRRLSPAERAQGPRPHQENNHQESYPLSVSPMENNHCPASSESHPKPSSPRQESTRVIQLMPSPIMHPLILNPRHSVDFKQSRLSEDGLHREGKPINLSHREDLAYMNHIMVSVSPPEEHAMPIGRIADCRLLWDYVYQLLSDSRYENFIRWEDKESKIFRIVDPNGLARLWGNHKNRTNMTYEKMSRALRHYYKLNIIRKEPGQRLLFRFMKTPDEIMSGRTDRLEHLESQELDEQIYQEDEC
# Method in brief: as §1
sequence,measurement,setting,value
ACGTCT,binding signal,FEV,"1.13 fold enrichment (6-mer frequency, TF over GST control)"
same,binding signal,ETV5,"1.12 fold enrichment (6-mer frequency, TF over GST control)"
same,binding signal,HSF1,"1.21 fold enrichment (6-mer frequency, TF over GST control)"
same,binding signal,SPIC,"1.17 fold enrichment (6-mer frequency, TF over GST control)"
same,binding signal,ELF4,"1.28 fold enrichment (6-mer frequency, TF over GST control)"
same,binding signal,ELK4,"1.12 fold enrichment (6-mer frequency, TF over GST control)"
same,binding signal,ETV2,"1.18 fold enrichment (6-mer frequency, TF over GST control)"
same,binding signal,ELF3,"1 fold enrichment (6-mer frequency, TF over GST control)"
same,binding signal,CRX,"1.09 fold enrichment (6-mer frequency, TF over GST control)"
same,binding signal,ETV1,"1.14 fold enrichment (6-mer frequency, TF over GST control)"
same,binding signal,ERF,"1.12 fold enrichment (6-mer frequency, TF over GST control)"
same,binding signal,ETV3L,"1.29 fold enrichment (6-mer frequency, TF over GST control)"
same,binding signal,ETS2,"1.26 fold enrichment (6-mer frequency, TF over GST control)"
same,binding signal,SPDEF,"1.12 fold enrichment (6-mer frequency, TF over GST control)"
same,binding signal,ETV7,"1.29 fold enrichment (6-mer frequency, TF over GST control)"
same,binding signal,ELF5,"1.09 fold enrichment (6-mer frequency, TF over GST control)"
same,binding signal,ETV3,"1.17 fold enrichment (6-mer frequency, TF over GST control)"
same,binding signal,ETV6,"1.19 fold enrichment (6-mer frequency, TF over GST control)"
